Data on 9 molecules can be found in PubChem BioAssay (EPA / NIEHS).

Some structures have more than one record in an assay (separate samples or runs), and their calls can disagree. Activity calls are given as the source filed them. Rule for the calls: active = hit-call score of the fitted dose curve at least 0.9, where 1 is the maximum; inactive = score below 0.9.

A short description of the first test: CCTE_Shafer_MEA_dev_interburst_interval_mean: CCTE's Neural Network Formation Assay for Mean Interburst Interval, Shafer Lab (AID 2284046).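 Note: well-mean interburst interval of bursting electrodes as AUC over four recording days; curve fitted for decrease in interburst interval relative to DMSO.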 An outline of the steps:
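Primary rat cortical neurons on PEI-coated 48-well MEA plates (laminin added with cells at plating) (16 electrodes/well), exposed from plating day 0 with renewal at DIV 5 and 9. Mean inter-burst interval averaged over bursting electrodes, AUC across days 5, 7, 9, 12; DMSO baseline.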
On to `CC(C)c1ccc(C(=O)N=C(N)N)cc1S(C)(=O)=O`, for which the call was inactive.
As to `C=CCc1ccc(O)c(OC)c1`, the molecule was called inactive.
In the case of `O=c1[nH]cc(F)c(=O)[nH]1`, the AC50 is 2820 nM (active).
In the case of `CC(=O)Oc1ccccc1C(=O)O`, the molecule was classed as inactive.
`C[Si]1(C)O[Si](C)(C)O[Si](C)(C)O[Si](C)(C)O1`: the outcome was inactive.
Turning to `CCCc1cc(=O)[nH]c(=S)[nH]1`, the call was inactive.
Regarding `FC(F)(F)C(F)(F)C(F)(F)C(F)(F)C(F)(F)C(F)(F)CCI`, the molecule was called inactive.
As to `OC[C@@H](O)[C@@H](O)[C@H](O)[C@H](O)CO`, the result was inactive.
On the same count and under the same terms, the same measure for `Cc1cc(=O)[nH]c(=S)[nH]1`: “inactive”.

A short description of the next test: CCTE_Shafer_MEA_dev_inter_network_spike_interval_mean: CCTE's Neural Network Formation Assay for Mean Inter-network Spike Interval, Shafer Lab (AID 2284047).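 For AC50: potency for a decrease in mean inter-network spike interval below DMSO.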 A digest of the protocol:
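Mean time between consecutive network-spike peaks, recorded extracellularly (adaptive spike detection) on DIV 5, 7, 9 and 12, summarized as trapezoidal AUC. Rat cortical cultures on MEAs dosed continuously days 0–12, re-dosed at feeds; loss-of-signal fit relative to DMSO.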
As to `CC(C)c1ccc(C(=O)N=C(N)N)cc1S(C)(=O)=O`, the molecule was classed as inactive.
As for `C=CCc1ccc(O)c(OC)c1`, the result was inactive.
For `O=c1[nH]cc(F)c(=O)[nH]1`, the molecule was classed as inactive.
On to `CC(=O)Oc1ccccc1C(=O)O`, for which the AC50 is 24.2 nM (active) and the outcome was inactive.
Consider `C[Si]1(C)O[Si](C)(C)O[Si](C)(C)O[Si](C)(C)O1`, for which the result was inactive.
Consider `CCCc1cc(=O)[nH]c(=S)[nH]1`, for which the molecule was called inactive.
With `FC(F)(F)C(F)(F)C(F)(F)C(F)(F)C(F)(F)C(F)(F)CCI`, the molecule was classed as inactive.
Same read-out and setting: the same measure for `OC[C@@H](O)[C@@H](O)[C@H](O)[C@H](O)CO`: “inactive”; for `Cc1cc(=O)[nH]c(=S)[nH]1`: “inactive”.
